Luc counter = Counterscreen for Luciferase (Kinase-Glo TM) Inhibition | Potency, µM (highest dose often 38.3 µM), for inactives: at the top dose activity change, negative = inhibition, actives largely listed as inhibitors | hit rate 0.28% among 200,000 | Kinase-Glo luciferase, ATP luminescence, 8 min | Luciferin 4-monooxygenase (Photuris pensylvanica), Q27757; active = well fitted curve in the direction sought with a large enough effect; inconclusive = small, poorly fitted or top-dose-only effect, or another doubt; inactive = no such curve, though single readings can be large; an effect the other way counts as inactive or inconclusive; note: nearly all actives have a fitted effect of over 60% in size
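Luminescence was the read-out, taken after 8-minute incubation at ambient temperature. Luciferase turned over luciferin with 10 uM ATP in imidazole pH 7.2 buffer containing KCl, MgCl2, Tween 20 and BSA.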
HPGD block = qHTS Assay for Inhibitors of HPGD (15-Hydroxyprostaglandin Dehydrogenase); 15-hydroxyprostaglandin dehydrogenase [NAD(+)] (Homo sapiens), P15428; purified HPGD, NADH fluorescence kinetic, PGE2 substrate; Potency, µM, without a hit: at the highest dose activity change, negative = inhibition, hits mostly inhibitors; hit rate 4.3% among 150,000; AID 894, 2007
Target sequence (P15428 whole entry, looked up): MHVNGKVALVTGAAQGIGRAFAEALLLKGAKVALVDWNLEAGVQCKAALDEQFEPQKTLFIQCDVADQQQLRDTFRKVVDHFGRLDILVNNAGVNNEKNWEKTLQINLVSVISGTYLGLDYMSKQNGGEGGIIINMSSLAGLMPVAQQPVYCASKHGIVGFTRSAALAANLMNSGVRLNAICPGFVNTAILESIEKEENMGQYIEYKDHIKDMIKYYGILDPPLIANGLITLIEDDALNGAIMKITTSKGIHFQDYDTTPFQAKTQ
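NADH formation kinetics: reaction with 30 uM PGE2 and 1 mM NAD+ (final), 20 nM enzyme, Tris-HCl pH 8 with Tween 20, after 15 min compound preincubation at room temperature. Fluorescence change, last versus first of five reads.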
IMPase Li inh = qHTS Assay for Identifying the Cell-Membrane Permeable IMPase Inhibitors: Potentiation with Lithium; CHO-M1 cells, IP1 TR-FRET (IP-One), carbachol + lithium; Potency, µM (titrated, usually from 59.4 µM), inactives show at the highest dose activity, negative = IMPase inhibition, hits mostly inhibitors; hit rate 0.35% among 210,000; AID 1457, 2008; active = well fitted curve in the direction sought with a large enough effect; inconclusive = small, poorly fitted or top-dose-only effect, or another doubt; inactive = no such curve, though single readings can be large; an effect the other way counts as inactive or inconclusive;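 note: IP1 builds up when IMPase is blocked and the TR-FRET signal falls; plate controls were basal vehicle for no effect and high inhibitor control for full effect; nearly all actives have a fitted effect of over 50% in size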
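Readout is a homogeneous TR-FRET IP1 immunoassay (Ex 320, Em 665 and 620), where raised cytosolic IP1 lowers signal. Cells were CHO-M1 treated 30 min at 37C with test compounds plus a little lithium; AC50 values came from Hill-equation fitting.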
Lamin A splicing = qHTS Assay for Modulators of Lamin A Splicing. HeLa LMNA splicing GFP/RFP minigene ratio, 48 h. Potency, µM (titrated, usually from 46.1 µM), for the others: at the highest dose ratio change, negative = inhibition, actives largely listed as inhibitors. hit rate 0.01% among 200,000; active = well fitted inhibition curve with a large enough effect in the signal ratio, with a control signal flat, not every such curve was filed as active; inconclusive = small, poorly fitted or top-dose-only effect, or effect the other way, or a change in a side signal; the % refers to the signal ratio
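Read-out is the ratio of GFP to DsRed2 object intensity, acquired by 488 nm laser-scanning cytometry on HeLa lamin A-EGFP minigene reporter cells. Compound incubation 48 hrs at 37 °C in Opti-MEM with 2% FBS; DMSO 0.5% final.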
ALDH1A1 block = qHTS Assay for Inhibitors of Aldehyde Dehydrogenase 1 (ALDH1A1); Purified ALDH1A1, NADH fluorescence, propionaldehyde substrate; Potency, µM (highest dose often 75.3 µM), for the others: at the highest dose activity, negative = inhibition, usual class: inhibitors; Aldehyde dehydrogenase 1A1 (Homo sapiens), P00352; hit rate 7.3% among 220,000;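 note: plate controls were no enzyme wells and a reference inhibitor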
Target sequence (P00352 whole entry, looked up): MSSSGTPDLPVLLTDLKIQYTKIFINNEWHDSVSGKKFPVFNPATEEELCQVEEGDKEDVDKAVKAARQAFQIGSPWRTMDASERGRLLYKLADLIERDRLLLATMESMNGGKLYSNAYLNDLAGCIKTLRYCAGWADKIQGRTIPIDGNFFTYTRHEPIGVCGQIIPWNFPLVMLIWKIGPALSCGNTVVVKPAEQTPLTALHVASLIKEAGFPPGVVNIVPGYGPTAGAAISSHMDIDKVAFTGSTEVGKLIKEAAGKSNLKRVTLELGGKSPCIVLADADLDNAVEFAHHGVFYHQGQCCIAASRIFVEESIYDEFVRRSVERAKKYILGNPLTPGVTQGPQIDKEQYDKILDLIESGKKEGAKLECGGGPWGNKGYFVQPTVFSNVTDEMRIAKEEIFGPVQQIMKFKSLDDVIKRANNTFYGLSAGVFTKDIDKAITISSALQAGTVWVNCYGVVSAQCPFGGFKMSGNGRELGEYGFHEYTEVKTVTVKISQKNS
* = called active by the depositor; [ ] = dose if it differs, or a comment. This is a sample that favours compounds with a hit; in the whole collection about 9% have one here. Unless noted, calls come from the whole dose curve; as a rule, active = well fitted inhibition curve with a large enough effect (not every such curve was filed as active); inconclusive = small, poorly fitted or top-dose-only effect, or another doubt; inactive = no such curve, though single readings can be large or run the other way. Unless noted, % is set by controls: 0 for no effect and ±100 for the full control effect; potency is the fitted concentration of half-maximal effect.

For O=C(O)CSCC(=O)c1ccccc1 the results were Luc counter 3.8%, HPGD block -24.3%, IMPase Li inh -2.9%[38.3 µM], Lamin A splicing 6.2% and ALDH1A1 block 14.1µM*.
For CCOc1ccccc1Nc1nc(-c2sc(NC(=O)c3ccccc3)nc2C)cs1 the results were Luc counter -2.3%, HPGD block -22.5%, IMPase Li inh 21.7%[38.3 µM], Lamin A splicing -1.5% and ALDH1A1 block inconclusive.
`CCCCC(CC)COC(=O)c1ccccc1C(=O)O` (centres undefined) gave HPGD block 0.9%, IMPase Li inh -5.8% and ALDH1A1 block 6.2%.
Screening COc1ccc2nc(SCC(=O)NN)cc(C)c2c1 returned Luc counter -2.6%, HPGD block -19.3%, IMPase Li inh -3.5%[38.3 µM], Lamin A splicing -21.1% and ALDH1A1 block 12.6µM*.
For COc1cc(CNn2c(C)n[nH]c2=S)cc(Cl)c1OCc1ccccc1 the results were Luc counter -1.5%, HPGD block 15.8µM*, IMPase Li inh 10.8%[38.3 µM], Lamin A splicing inconclusive and ALDH1A1 block 28.2µM*.
Screening Cc1ccc(NC(=O)CN2CCc3ccccc3C2)cc1S(=O)(=O)N(C)C returned Luc counter 3.0%, IMPase Li inh 3.4%, Lamin A splicing -19.5%[46 µM] and ALDH1A1 block inconclusive.
COC(=O)c1ccc(/C=N\NC(=O)c2ccc(C)cc2Cl)cc1 was read as Luc counter -4.1%, HPGD block 5.6%, IMPase Li inh 12.7%[38.3 µM], Lamin A splicing inconclusive and ALDH1A1 block 2.8%.
For CC(=O)NC(=S)Nc1ccc(-c2nc3ccc(C)cc3s2)cc1 the results were Luc counter -5.1%, HPGD block inconclusive, IMPase Li inh 14.1µM*, Lamin A splicing -11.9% and ALDH1A1 block inconclusive.
Cn1cnnc1SCC(=O)Nc1ccc2nc(SCc3cccc4ccccc34)sc2c1 was read as Luc counter -4.8%, HPGD block -16.9%, IMPase Li inh 12.8%[38.3 µM], Lamin A splicing inconclusive and ALDH1A1 block 14.1µM*.
`COCCOC(=O)C1=C(C)OC(N)=C(C#N)C1c1cc2cccc(C)c2nc1Cl` (centres undefined) gave Luc counter 0.8%, IMPase Li inh 6.6% and ALDH1A1 block inconclusive.
Nc1nc(CSC(=S)N2CCCCC2)nc(Nc2ccccc2)n1 was read as Luc counter 4.3%, IMPase Li inh 23.4% and ALDH1A1 block 25.1µM*.
Screening CC(=O)c1ccccc1NC(=O)Cn1c(=O)cnc2ccccc21 returned Luc counter 1.6%, HPGD block -14.1%, IMPase Li inh 1.8%, Lamin A splicing inconclusive and ALDH1A1 block 1.78µM*.
O=C(c1ccc2c(c1)C(=O)N(Cc1ccco1)C2=O)N1CCOCC1 was read as Luc counter -2.7%, HPGD block -6.3%, IMPase Li inh 2.2%[38.3 µM], Lamin A splicing 14.9% and ALDH1A1 block inconclusive.
COC(=O)c1ccc(C2/C(=C(/O)c3ccc(OC)cc3)C(=O)C(=O)N2c2cc(C)on2)cc1 (centres undefined) was read as Luc counter 2.1%, HPGD block inconclusive, IMPase Li inh 10µM*, Lamin A splicing -0.1% and ALDH1A1 block 12.6µM*.
For Cn1cnc(S(=O)(=O)N2CCc3ccccc32)c1 the results were Luc counter -1.5%, HPGD block -4.9%, IMPase Li inh -4.4%[38.3 µM], Lamin A splicing 2.9% and ALDH1A1 block 9.6%.
For O=C1N/C(=C\c2ccc(O)cc2)C(=O)c2ccccc21 the results were Luc counter 12.6µM*, HPGD block inconclusive, IMPase Li inh 27.5%[38.3 µM], Lamin A splicing inconclusive and ALDH1A1 block inconclusive.
`CCOC(=O)c1c(C)c(C(=O)NCc2ccc(OC)cc2)c(C)n1C` gave Luc counter 2.8%, IMPase Li inh 5.9% and ALDH1A1 block 7.94µM*.
Screening COc1ccc(CCNC(=O)C2CCN(S(=O)(=O)c3c(C)noc3/C=C/c3ccc(C)cc3)CC2)cc1OC returned Lamin A splicing -1.1%[46 µM].
Screening CCn1c(SCc2nc3sc(C(=O)O)c(C)c3c(=O)[nH]2)nc2ccccc21 returned Luc counter -2.7%, HPGD block 15.8µM*, IMPase Li inh 32.8%[38.3 µM], Lamin A splicing -1.9% and ALDH1A1 block inconclusive.
O=C(NCC1OCCc2ccccc21)c1cc(COc2ccc(F)cc2Cl)on1 (centres undefined) was read as IMPase Li inh 0.1% and ALDH1A1 block 0.3%.
Screening O=C(COc1ccc(Cl)cc1)N1CCN(c2ccc([N+](=O)[O-])c(N3CCOCC3)c2)CC1 returned Luc counter 0.7%, HPGD block -10.1%, IMPase Li inh 5.5%, Lamin A splicing inconclusive and ALDH1A1 block inconclusive.
For CN(Cc1cccc(Cl)c1Cl)C(=O)c1ccc(NC(=O)CC#N)cc1 the results were Luc counter -1.9%, HPGD block 17.8µM*, IMPase Li inh 2.2%, Lamin A splicing -3.2% and ALDH1A1 block -14.8%.
For Cc1onc(-c2ccccc2Cl)c1C(=O)N1CCN(C(=O)c2ccco2)CC1 the results were Luc counter 0.3%, HPGD block -6.8%, IMPase Li inh -16.4%[38.3 µM], Lamin A splicing inconclusive and ALDH1A1 block 22.4µM*.
Screening CCOC(=O)N1CCN(C(=O)c2c(N)no[n+]2[O-])CC1 returned Luc counter 0.5%, IMPase Li inh -2.0%, Lamin A splicing 8.6%[9.22 µM] and ALDH1A1 block -0.2%.
N/C(=N\OC(=O)c1ccc2ccccc2c1)c1ccccn1 was read as Luc counter 11.2µM*, IMPase Li inh 0.5%, Lamin A splicing -7.2%[46 µM] and ALDH1A1 block 2.5%.
O=C(O)c1ccc(N2C(=O)c3cccc(Oc4ccc(Cl)cc4)c3C2=O)cc1 was read as Luc counter 14.2%, HPGD block 1.41µM*, IMPase Li inh -7.6%, Lamin A splicing 7.2% and ALDH1A1 block 0.8%.
Screening COC(=O)C1=C(CN2CCN(C)CC2)NC(=O)NC1c1cc(C)ccc1C (centres undefined) returned Luc counter -0.8%, HPGD block -0.2%, IMPase Li inh 15.2%[38.3 µM], Lamin A splicing 4.5% and ALDH1A1 block 2.0%.
`COc1ccc(N2C(=O)CC(n3c(CCCCO)nc4ccccc43)C2=O)cc1` (centres undefined) gave Luc counter 0.2%, HPGD block -18.0%, IMPase Li inh 15.4%[38.3 µM], Lamin A splicing -4.6% and ALDH1A1 block 3.55µM*.
Screening c1ccc(-c2nc3ccccc3s2)nc1 returned Luc counter inconclusive, HPGD block -22.8%, IMPase Li inh -19.9%[38.3 µM], Lamin A splicing -6.5% and ALDH1A1 block inconclusive.
Screening COc1cc(/C=C/C(=O)OCC(=O)Nc2sc3c(c2C#N)CCC(C)C3)ccc1OCC#N (centres undefined) returned Luc counter -1.0%, IMPase Li inh 2.1%, Lamin A splicing 10.8%[46 µM] and ALDH1A1 block inconclusive.
Cc1onc(-c2ccccc2Cl)c1C(=O)N1CCN(c2ccccc2)CC1 was read as Luc counter -3.9%, HPGD block -11.6%, IMPase Li inh 20.3%[38.3 µM], Lamin A splicing inconclusive and ALDH1A1 block 4.3%.
`O=C(CSc1nc(C2CCCCC2)nc2ccccc12)NCc1ccc2c(c1)OCO2` gave Luc counter -1.0%, HPGD block -6.4%, IMPase Li inh 9.1%, Lamin A splicing inconclusive and ALDH1A1 block 20.0%.
Screening CC(=O)Nc1cnc2ccccc2n1 returned Luc counter -0.9%, HPGD block -18.9%, IMPase Li inh 19.2%[38.3 µM], Lamin A splicing 8.5% and ALDH1A1 block -12.0%.

Assay outcomes (PubChem)
